Where a name gives a salt, the structure may show the parent alone. ± gives the standard deviation of the averaged measurements.

This assay has as its system A549. Briefly: relative viability (normalised to negative control = 1, bortezomib = 0) (fraction); higher = less cytotoxic. The note with it: inflammatory serum-free RHB-A with cytokines + LPS, 5 d + 24 h CellTiter-Blue. How it is done:
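A549 KRAS-mutant NSCLC cells, pre-treated 5 µM GSK126 or vehicle (DMSO), were seeded at 250 cells/well in 384-well plates in serum-free RHB-A medium with inflammatory cytokines/LPS and treated with Selleck kinase inhibitor and NCI oncology compounds at 30 or 300 nM in triplicate, refreshed at 48 h. Viability was read by CellTiter-Blue after 5 d plus 24 h and normalised per plate with cellHTS2 (mean of bortezomib positive control = 0, mean of negative control = 1).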

Setting [1] is: compound 30 nM, GSK126 pretreatment: 5 uM GSK126.
The mark [2] stands for this setting: compound 30 nM, GSK126 pretreatment: none (vehicle).
Where [3] appears, read: compound 300 nM, GSK126 pretreatment: 5 uM GSK126.
Setting [4] is: compound 300 nM, GSK126 pretreatment: none (vehicle).

`OCCn1cc(-c2ccc3c(c2)CC/C3=N\O)c(-c2ccncc2)n1`: the relative viability under setting [1] came to 0.948 ± 0.11, the relative viability under setting [2] was determined as 0.989 ± 0.093, the relative viability under setting [3] amounted to 1.03 ± 0.21 and the relative viability under setting [4] was determined as 1.14 ± 0.16.
In the same order, the values of `CCN(CC)CCCC(C)Nc1c2ccc(Cl)cc2nc2ccc(OC)cc12` (stereo not given) are 0.836 ± 0.066, 0.847 ± 0.051, 1.02 ± 0.091 and 1.02 ± 0.11.
The matching figures for `CC[C@@]1(O)C(=O)OCc2c1cc1n(c2=O)Cc2cc3c(CN(C)C)c(O)ccc3nc2-1` [Topotecan HCl; Topotecan hydrochloride]: 0.421 ± 0.033, 0.383 ± 0.021, 0.317 ± 0.026 and 0.221 ± 0.038.
The matching figures for `Cn1cc(-c2ccc3nnc(C(F)(F)c4ccc5ncccc5c4)n3n2)cn1`: 0.954 ± 0.11, 0.904 ± 0.029, 1.001 ± 0.009 and 0.947 ± 0.026.
With `CC(C)c1cnn2c(NCc3ccccc3)cc(NCCCCCCN)nc12` [BS-181 hydrochloride], the relative viability is, setting by setting: under setting [1], 0.804 ± 0.083; under setting [2], 0.821 ± 0.11; under setting [3], 0.853 ± 0.063; under setting [4], 0.895 ± 0.049.
The matching figures for `Cn1c(=O)c(F)c(Nc2ccc(I)cc2F)c2c(=O)n(C[C@@H](O)CO)cnc21`: 0.156 ± 0.017, 0.1847 ± 0.0015, 0.0544 ± 0.0097 and 0.0397 ± 0.0058.
`Oc1ccc(-c2nc(-c3ccc(F)cc3)c(-c3ccncc3)[nH]2)cc1`: the relative viability is, setting by setting: under setting [1], 1.08 ± 0.13; under setting [2], 0.954 ± 0.13; under setting [3], 1.36 ± 0.066; under setting [4], 1.17 ± 0.19.
As for `COc1ccc(-c2ccc3c(N4CCOCC4)nc(N4C[C@@H](C)O[C@@H](C)C4)nc3n2)cc1CO`, the relative viability under setting [1] was determined as 0.708 ± 0.013, the relative viability under setting [2] worked out at 0.745 ± 0.027, the relative viability under setting [3] was 0.428 ± 0.052 and the relative viability under setting [4] turned out to be 0.515 ± 0.086.
`O=P(O)(O)C(O)(Cn1ccnc1)P(=O)(O)O` [Zoledronic acid; Zolendronic acid]: the relative viability is 0.936 ± 0.023 under setting [1], 0.924 ± 0.15 under setting [2], 1.09 ± 0.12 under setting [3] and 1.08 ± 0.051 under setting [4].
In the same order, the values of `O=C1NC(=O)/C(=C/c2ccc3nccc(-c4ccncc4)c3c2)S1` are 0.83 ± 0.1, 0.85 ± 0.088, 0.747 ± 0.067 and 0.72 ± 0.029.

For the origin of these results see the supplement of paper PMC6279402.
